Holding throughout (test): DAPPL (digital affinity profiling via proximity ligation, sequencing); 10 mM Tris-HCl pH 7.5, 50 mM NaCl, 1 mM DTT, 4% glycerol, room temperature, 30 min; GST-TFs on glutathione beads, 16-mer random dsDNA library, 0.1% formaldehyde crosslink after washing; high values mean tight binding
The target in one experiment is T1, FLI1 (Homo sapiens, UniProt Q01543 1-452).
T1 sequence: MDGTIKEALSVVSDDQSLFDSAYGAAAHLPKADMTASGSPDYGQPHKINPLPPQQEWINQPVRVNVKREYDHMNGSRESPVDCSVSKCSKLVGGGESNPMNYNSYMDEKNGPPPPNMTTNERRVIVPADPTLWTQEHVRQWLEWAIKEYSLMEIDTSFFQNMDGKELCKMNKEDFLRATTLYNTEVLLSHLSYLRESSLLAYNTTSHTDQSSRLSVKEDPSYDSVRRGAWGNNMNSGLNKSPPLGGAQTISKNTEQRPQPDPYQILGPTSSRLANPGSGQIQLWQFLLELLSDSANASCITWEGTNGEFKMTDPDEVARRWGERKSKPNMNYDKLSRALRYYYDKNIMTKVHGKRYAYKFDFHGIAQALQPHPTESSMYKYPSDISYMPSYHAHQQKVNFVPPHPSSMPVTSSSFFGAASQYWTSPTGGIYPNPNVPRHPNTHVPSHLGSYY
To be noted: protein: recombinant; tags: N-terminal GST; dsDNA, one strand shown. In a few lines:
(§1)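 Each value of binding signal is a hexamer's read frequency for a factor divided by the same hexamer's frequency in the tag-only sample. Barcoded, bead-captured GST fusions of human transcription factors made in yeast were pooled with that sample and incubated with 200 nmole of a random double-stranded 16-mer DNA library in Tris/NaCl/DTT/glycerol buffer at room temperature for 30 min. Washing, 0.1% formaldehyde crosslinking, proximity ligation, PCR and Illumina NextSeq500 sequencing followed.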

In another experiment the target is T2, ELK1 (Homo sapiens, UniProt P19419 1-428).
T2 sequence: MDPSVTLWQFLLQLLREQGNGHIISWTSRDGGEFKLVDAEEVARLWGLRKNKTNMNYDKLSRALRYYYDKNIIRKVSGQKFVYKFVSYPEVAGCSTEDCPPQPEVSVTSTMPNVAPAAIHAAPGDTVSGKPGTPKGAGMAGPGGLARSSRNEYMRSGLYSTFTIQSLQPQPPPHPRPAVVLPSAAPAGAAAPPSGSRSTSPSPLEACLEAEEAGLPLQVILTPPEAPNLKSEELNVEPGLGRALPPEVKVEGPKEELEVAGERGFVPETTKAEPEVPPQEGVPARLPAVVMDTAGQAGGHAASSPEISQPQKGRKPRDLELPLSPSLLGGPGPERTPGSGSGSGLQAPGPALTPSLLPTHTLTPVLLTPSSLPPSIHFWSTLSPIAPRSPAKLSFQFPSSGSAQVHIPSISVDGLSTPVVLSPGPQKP
To be noted: protein: recombinant; tags: N-terminal GST; dsDNA, one strand shown. In short, it runs like this:
as §1

For a further experiment, the target named is T3, GABPA (Homo sapiens, UniProt Q06546 1-454).
T3 sequence: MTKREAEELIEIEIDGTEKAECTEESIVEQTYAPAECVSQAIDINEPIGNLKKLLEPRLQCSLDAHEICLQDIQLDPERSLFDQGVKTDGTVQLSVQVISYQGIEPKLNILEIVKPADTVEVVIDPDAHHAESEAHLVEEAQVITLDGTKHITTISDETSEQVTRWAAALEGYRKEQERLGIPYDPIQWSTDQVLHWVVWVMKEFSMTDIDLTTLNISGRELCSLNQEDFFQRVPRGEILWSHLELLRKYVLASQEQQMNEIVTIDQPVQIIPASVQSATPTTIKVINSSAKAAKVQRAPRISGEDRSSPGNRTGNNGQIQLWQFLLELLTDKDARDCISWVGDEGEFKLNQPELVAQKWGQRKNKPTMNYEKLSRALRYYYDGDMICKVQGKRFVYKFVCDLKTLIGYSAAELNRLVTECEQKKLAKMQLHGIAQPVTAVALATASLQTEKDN
To be noted: protein: recombinant; tags: N-terminal GST; dsDNA, one strand shown. In short, it runs like this: as §1

The target in a further experiment is T4, ERG (Homo sapiens, UniProt P11308 1-479).
T4 sequence: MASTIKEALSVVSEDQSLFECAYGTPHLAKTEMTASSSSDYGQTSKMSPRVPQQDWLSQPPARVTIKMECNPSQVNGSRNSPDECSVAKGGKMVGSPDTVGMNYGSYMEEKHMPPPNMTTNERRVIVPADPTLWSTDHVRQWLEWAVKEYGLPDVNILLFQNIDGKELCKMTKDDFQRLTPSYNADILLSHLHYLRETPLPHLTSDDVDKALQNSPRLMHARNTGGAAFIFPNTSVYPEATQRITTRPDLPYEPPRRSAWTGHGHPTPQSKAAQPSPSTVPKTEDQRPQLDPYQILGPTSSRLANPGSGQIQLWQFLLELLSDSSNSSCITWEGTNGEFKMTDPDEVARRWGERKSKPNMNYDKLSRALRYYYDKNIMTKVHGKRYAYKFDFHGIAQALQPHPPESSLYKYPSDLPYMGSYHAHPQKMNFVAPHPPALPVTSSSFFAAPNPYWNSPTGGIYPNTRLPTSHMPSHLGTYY
As to conditions: protein: recombinant; tags: N-terminal GST; dsDNA, one strand shown. In a few lines: as §1

Another experiment concerns the target ELF1 (Homo sapiens, UniProt P32519 1-619). To be noted: protein: recombinant; tags: N-terminal GST; dsDNA, one strand shown. In a few lines: as §1
Another experiment deals with T5, EHF (Homo sapiens, UniProt Q9NZC4 1-300).
T5 sequence: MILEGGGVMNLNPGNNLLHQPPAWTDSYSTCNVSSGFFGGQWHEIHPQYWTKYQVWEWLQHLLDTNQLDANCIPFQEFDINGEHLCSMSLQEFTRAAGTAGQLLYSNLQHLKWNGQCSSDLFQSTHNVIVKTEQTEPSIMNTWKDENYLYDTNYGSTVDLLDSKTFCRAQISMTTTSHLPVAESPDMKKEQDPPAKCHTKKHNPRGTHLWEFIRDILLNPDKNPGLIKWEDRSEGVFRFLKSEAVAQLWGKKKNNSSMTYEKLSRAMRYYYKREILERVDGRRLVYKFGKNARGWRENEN
As to conditions: protein: recombinant; tags: N-terminal GST; dsDNA, one strand shown. In a few lines: as §1

In another experiment the target is SPI1 (Homo sapiens, UniProt P17947 1-270). As to conditions: protein: recombinant; tags: N-terminal GST; dsDNA, one strand shown. In a few lines:
as §1

Another experiment has as its target SPIB (Homo sapiens, UniProt Q01892 1-262). As to conditions: protein: recombinant; tags: N-terminal GST; dsDNA, one strand shown. In a few lines: as §1
The target in a further experiment is T6, ELK3 (Homo sapiens, UniProt P41970 1-407).
T6 sequence: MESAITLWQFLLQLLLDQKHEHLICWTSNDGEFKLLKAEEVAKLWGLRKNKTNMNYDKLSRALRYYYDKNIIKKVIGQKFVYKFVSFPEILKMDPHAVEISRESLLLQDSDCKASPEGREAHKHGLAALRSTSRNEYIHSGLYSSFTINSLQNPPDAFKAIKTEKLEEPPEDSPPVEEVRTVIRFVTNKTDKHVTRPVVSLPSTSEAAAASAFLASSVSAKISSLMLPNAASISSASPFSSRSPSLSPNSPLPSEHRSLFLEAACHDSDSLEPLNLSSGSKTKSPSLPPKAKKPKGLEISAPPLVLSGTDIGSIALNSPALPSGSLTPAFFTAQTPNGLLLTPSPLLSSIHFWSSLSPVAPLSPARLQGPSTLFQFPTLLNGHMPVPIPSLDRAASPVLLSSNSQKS
As to conditions: protein: recombinant; tags: N-terminal GST; dsDNA, one strand shown. In a few lines:
as §1

The target of a further experiment is T7, FEV (Homo sapiens, UniProt Q99581 1-238).
T7 sequence: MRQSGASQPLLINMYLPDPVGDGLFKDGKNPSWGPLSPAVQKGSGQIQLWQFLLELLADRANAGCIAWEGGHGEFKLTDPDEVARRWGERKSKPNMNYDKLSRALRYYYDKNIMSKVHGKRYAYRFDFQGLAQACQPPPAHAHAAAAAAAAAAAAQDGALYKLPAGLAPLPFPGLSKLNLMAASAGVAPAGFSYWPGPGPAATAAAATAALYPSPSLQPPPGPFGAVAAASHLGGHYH
To be noted: protein: recombinant; tags: N-terminal GST; dsDNA, one strand shown. In a few lines:
as §1

The next experiment has as its target ETV5 (Homo sapiens, UniProt P41161 1-510). To be noted: protein: recombinant; tags: N-terminal GST; dsDNA, one strand shown. In a few lines:
as §1

The next experiment addresses HSF1 (Homo sapiens, UniProt Q00613 1-529). As to conditions: protein: recombinant; tags: N-terminal GST; chain copies: 3; dsDNA, one strand shown. In a few lines:
as §1

In another experiment the target is ELF4 (Homo sapiens, UniProt Q99607 1-663). As to conditions: protein: recombinant; tags: N-terminal GST; dsDNA, one strand shown. In a few lines:
as §1

In the next experiment the target is T8, ELK4 (Homo sapiens, UniProt P28324-2 1-405).
T8 sequence: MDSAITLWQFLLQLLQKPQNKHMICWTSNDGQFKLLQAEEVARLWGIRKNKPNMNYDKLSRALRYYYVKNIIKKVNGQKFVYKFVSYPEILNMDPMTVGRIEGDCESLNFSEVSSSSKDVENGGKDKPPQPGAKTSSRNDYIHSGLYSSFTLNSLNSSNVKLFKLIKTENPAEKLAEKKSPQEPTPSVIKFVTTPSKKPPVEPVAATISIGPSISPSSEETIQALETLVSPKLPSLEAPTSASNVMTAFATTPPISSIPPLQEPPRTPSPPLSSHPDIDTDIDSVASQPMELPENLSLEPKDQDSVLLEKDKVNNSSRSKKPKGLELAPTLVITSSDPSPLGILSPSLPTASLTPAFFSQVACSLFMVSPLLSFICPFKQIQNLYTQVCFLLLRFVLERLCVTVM
As to conditions: protein: recombinant; tags: N-terminal GST; dsDNA, one strand shown. In a few lines:
as §1

A further experiment deals with T9, ETV2 (Homo sapiens, UniProt O00321 1-342).
T9 sequence: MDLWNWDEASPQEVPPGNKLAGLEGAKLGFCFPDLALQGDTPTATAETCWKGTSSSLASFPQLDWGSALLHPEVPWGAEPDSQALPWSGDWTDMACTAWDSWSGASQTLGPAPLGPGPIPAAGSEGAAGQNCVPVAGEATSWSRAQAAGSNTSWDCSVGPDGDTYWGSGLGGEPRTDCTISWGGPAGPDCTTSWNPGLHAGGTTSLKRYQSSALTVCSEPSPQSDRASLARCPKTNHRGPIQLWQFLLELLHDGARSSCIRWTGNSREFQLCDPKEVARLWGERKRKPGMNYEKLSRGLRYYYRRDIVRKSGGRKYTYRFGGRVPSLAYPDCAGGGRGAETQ
To be noted: protein: recombinant; tags: N-terminal GST; dsDNA, one strand shown. In short, it runs like this: as §1

For the next experiment, the target named is T10, ELF3 (Homo sapiens, UniProt P78545 1-371).
T10 sequence: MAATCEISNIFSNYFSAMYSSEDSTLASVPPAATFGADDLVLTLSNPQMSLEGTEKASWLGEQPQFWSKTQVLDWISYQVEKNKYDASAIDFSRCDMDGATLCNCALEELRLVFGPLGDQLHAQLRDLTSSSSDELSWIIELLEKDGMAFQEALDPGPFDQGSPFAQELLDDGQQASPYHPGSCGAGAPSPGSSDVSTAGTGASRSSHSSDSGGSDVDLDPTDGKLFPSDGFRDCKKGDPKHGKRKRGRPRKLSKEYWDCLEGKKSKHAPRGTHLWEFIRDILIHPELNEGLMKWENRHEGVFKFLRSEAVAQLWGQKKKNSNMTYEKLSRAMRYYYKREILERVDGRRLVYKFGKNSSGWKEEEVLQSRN
As to conditions: protein: recombinant; tags: N-terminal GST; dsDNA, one strand shown. In a few lines: as §1

A further experiment addresses CRX (Homo sapiens, UniProt O43186 1-299). As to conditions: protein: recombinant; tags: N-terminal GST; dsDNA, one strand shown. In a few lines:
as §1

The next experiment concerns the target ETV1 (Homo sapiens, UniProt P50549 1-477). To be noted: protein: recombinant; tags: N-terminal GST; dsDNA, one strand shown. In a few lines:
as §1

Sequence of HSF1 (Q00613 whole entry): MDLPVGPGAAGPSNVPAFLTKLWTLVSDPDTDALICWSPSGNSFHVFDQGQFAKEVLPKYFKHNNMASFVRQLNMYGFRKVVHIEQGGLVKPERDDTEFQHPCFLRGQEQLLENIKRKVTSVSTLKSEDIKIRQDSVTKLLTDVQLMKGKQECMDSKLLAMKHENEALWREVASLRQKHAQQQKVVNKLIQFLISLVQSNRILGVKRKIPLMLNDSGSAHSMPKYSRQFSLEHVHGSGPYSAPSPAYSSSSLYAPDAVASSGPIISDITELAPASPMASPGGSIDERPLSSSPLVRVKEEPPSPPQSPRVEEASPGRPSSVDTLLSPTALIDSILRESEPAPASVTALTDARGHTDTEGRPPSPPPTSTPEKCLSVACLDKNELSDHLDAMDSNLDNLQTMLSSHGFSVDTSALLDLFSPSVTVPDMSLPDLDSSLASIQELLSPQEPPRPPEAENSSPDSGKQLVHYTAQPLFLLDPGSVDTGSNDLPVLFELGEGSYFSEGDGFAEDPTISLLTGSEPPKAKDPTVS
Sequence of ELF1 (P32519 whole entry): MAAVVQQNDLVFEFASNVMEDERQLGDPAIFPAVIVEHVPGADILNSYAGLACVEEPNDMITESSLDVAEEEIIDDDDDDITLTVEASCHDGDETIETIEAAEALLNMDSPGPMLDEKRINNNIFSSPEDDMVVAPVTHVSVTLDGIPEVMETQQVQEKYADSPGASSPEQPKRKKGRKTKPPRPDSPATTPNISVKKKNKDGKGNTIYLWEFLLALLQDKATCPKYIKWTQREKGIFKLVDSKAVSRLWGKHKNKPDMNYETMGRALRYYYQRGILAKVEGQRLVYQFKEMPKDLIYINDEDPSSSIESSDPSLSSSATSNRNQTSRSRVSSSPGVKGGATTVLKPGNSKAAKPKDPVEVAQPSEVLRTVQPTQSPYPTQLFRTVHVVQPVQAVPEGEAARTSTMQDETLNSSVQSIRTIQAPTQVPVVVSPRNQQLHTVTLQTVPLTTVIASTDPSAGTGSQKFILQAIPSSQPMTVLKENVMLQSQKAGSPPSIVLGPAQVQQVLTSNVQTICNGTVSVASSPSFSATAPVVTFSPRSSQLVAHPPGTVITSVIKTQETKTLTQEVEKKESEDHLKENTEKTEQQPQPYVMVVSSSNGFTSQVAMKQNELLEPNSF
Sequence of ETV1 (P50549 whole entry): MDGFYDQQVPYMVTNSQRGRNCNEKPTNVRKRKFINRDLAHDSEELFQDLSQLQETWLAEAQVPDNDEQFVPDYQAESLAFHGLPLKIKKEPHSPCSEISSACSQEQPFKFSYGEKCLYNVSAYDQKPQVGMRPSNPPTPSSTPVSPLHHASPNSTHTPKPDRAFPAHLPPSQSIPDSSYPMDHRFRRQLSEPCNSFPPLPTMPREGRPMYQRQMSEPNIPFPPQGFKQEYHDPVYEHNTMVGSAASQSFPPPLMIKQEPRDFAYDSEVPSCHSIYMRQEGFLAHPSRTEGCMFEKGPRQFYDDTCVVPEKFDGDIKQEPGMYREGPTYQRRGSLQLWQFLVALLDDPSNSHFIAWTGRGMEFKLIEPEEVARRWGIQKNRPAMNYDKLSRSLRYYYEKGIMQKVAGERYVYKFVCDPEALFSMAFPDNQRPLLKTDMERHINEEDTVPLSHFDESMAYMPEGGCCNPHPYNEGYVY
Sequence of SPIB (Q01892 whole entry): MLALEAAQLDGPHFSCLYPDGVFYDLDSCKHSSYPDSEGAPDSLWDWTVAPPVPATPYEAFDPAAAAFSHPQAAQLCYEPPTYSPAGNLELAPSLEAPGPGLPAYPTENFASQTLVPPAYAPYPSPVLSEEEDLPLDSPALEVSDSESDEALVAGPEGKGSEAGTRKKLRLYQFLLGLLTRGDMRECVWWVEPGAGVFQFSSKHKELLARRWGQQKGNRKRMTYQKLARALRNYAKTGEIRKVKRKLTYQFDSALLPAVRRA
Sequence of ETV5 (P41161 whole entry): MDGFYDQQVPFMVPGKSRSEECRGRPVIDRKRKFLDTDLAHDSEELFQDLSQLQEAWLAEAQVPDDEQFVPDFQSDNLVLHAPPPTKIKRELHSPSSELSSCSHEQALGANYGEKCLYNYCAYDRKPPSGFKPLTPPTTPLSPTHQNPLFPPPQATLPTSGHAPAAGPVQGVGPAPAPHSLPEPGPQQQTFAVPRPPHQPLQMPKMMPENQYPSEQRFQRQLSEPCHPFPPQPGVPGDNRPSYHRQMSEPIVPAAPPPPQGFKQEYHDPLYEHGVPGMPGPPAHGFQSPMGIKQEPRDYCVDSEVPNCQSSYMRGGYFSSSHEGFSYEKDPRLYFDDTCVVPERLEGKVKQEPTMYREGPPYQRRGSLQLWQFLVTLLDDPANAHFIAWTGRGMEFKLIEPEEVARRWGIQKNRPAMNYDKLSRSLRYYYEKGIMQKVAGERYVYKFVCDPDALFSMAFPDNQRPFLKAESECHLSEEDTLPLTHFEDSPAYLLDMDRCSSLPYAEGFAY
Sequence of CRX (O43186 whole entry): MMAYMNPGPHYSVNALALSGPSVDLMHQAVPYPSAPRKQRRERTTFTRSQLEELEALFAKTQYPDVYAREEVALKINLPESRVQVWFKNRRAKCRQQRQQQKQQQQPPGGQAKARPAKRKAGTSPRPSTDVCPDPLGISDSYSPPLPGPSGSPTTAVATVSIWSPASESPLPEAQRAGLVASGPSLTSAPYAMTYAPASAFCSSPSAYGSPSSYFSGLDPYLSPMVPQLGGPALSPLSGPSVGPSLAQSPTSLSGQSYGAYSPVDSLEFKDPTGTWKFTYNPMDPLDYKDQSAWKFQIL
Sequence of ELF4 (Q99607 whole entry): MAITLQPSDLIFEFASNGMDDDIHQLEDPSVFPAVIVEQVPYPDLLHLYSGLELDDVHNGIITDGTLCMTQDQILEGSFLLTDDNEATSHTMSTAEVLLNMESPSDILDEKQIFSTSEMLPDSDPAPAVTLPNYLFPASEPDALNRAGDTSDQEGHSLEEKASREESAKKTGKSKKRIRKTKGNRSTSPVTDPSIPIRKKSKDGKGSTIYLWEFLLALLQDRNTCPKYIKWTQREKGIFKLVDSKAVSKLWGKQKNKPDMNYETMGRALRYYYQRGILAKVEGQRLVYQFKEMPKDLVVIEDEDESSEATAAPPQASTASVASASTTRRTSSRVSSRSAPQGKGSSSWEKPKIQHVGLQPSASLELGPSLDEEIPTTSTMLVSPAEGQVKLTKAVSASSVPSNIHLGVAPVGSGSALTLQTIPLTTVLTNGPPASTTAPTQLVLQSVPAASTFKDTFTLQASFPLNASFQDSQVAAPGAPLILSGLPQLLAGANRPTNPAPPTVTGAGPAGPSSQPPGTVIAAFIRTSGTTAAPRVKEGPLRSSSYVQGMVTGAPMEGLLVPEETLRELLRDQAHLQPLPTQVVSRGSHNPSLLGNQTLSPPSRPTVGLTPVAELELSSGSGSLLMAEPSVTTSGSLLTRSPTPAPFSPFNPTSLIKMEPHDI

On to GTTTAC, for which the binding signal with FLI1 is 1.21 fold enrichment (6-mer frequency, TF over GST control); with ELK1, 1.13 fold enrichment (6-mer frequency, TF over GST control); with GABPA it was 1.19 fold enrichment (6-mer frequency, TF over GST control); with ERG it was 1.12 fold enrichment (6-mer frequency, TF over GST control); with ELF1, 1.08 fold enrichment (6-mer frequency, TF over GST control); with EHF, 1.14 fold enrichment (6-mer frequency, TF over GST control). Further, the binding signal with SPI1 was 1.13 fold enrichment (6-mer frequency, TF over GST control); in the experiment with SPIB it was 1.09 fold enrichment (6-mer frequency, TF over GST control); with ELK3, 1.03 fold enrichment (6-mer frequency, TF over GST control); with FEV, 1.11 fold enrichment (6-mer frequency, TF over GST control); with ETV5 it was 1.1 fold enrichment (6-mer frequency, TF over GST control); with HSF1 it was 1 fold enrichment (6-mer frequency, TF over GST control). Further, the binding signal in the experiment with ELF4 is 1.12 fold enrichment (6-mer frequency, TF over GST control); with ELK4 it was 1.32 fold enrichment (6-mer frequency, TF over GST control); with ETV2, 1.11 fold enrichment (6-mer frequency, TF over GST control); with ELF3 it was 1.28 fold enrichment (6-mer frequency, TF over GST control); with CRX it was 1.01 fold enrichment (6-mer frequency, TF over GST control); with ETV1, 1.17 fold enrichment (6-mer frequency, TF over GST control).

(Values after publication PMC7862700, “An all-to-all approach to the identification of sequence-specific readers for epigenetic DNA modifications on cytosine”.)
